# Measurements taken from PubChem BioAssay AID504850 (National Center for Advancing Translational Sciences (NCATS), 2011).
# Out of some 2,300 compounds screened, about 1,200 (52%) were called active. Inconclusive results (about 34%) are left out. So high a share suggests a set chosen from earlier hits. The list shows a part of the results. A number with no mark means an inactive call. Calls follow the shape of the dose curve; as a rule, active = well fitted inhibition curve with a large enough effect; inconclusive = small, poorly fitted or top-dose-only effect, or effect the other way; inactive = no such curve, though single readings can be large or run the other way.
# Test: Confirmation screen for delayed death inhibitors of the malarial parasite plastid, 48 hour incubation; also: nearly all actives have a fitted effect of over 65% in size
# Details: P. falciparum-infected erythrocytes, luciferase growth; series mostly up to 28.7 µM; activity change, negative = inhibition: at the top concentration
# Procedure, shortened: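 Single-generation (48 h, 37 C) exposure of integrated firefly luciferase-reporter P. falciparum in red cells, 0.1% parasitemia at 2% hematocrit, Albumax-supplemented RPMI. Falling luciferase signal marks parasite growth inhibition.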
# % is scaled to controls: 0 for no effect and ±100 for the full control effect; potency is read from the fitted curve at half-maximal effect.
Compound,Potency,"activity change, negative = inhibition"
CC1CCN(c2ccc3nnc(CCC(=O)N4CCN(c5ccccc5F)CC4)n3n2)CC1,10 µM (active),
COc1ccc(C)cc1-n1c(SCC(=O)Nc2cc(C)on2)nc2sc(C)c(C)c2c1=O,2.51 µM (active),
N#Cc1cc(Oc2cccc3cccnc23)c(-n2nnc3ccccc32)cc1C#N,5.01 µM (active),
O=C(NC(Cc1c[nH]c2ccccc12)C(=O)Nc1ccc(F)cc1)c1cccs1 (configuration not stated),7.08 µM (active),
Cc1cc(=O)oc2ccc(OCC(=O)N3CCc4ccccc43)cc12,10 µM (active),
N#C/C(=C\c1ccccn1)c1ccccn1,11.2 µM (active),
COc1ccc(NS(=O)(=O)c2ccc(N3CCOCC3)c(NC(=O)c3ccc(OC)cc3)c2)cc1,11.2 µM (active),
CCN(CC)c1ccc(/C=C/c2cccc[n+]2C)c(OC)c1,1.12 µM (active),
Cn1c(=O)c(=O)n(C)c2cc(N3CCCCC3)c(NS(=O)(=O)c3ccc(Br)cc3)cc21,11.2 µM (active),
NC(=S)Nn1c(-c2ccccc2)nc2ccccc2c1=O,,0.99%
CC1CCCN(c2ccc(F)cc2N)C1 (configuration not stated),14.1 µM (active),
CCOc1ccc(CCNC(=O)CCCn2nc(C)c3c(C)n(-c4ccccc4)nc3c2=O)cc1,11.2 µM (active),
CC1=CC(=O)O[C@@H]1[C@@]1(C)C[C@H]2OC(=O)C[C@H]3[C@@H](C)C(=O)C(O)=C1[C@@]23CO,,-14.3%
CCCC(=O)Nc1nnc(CC(=O)N2CCCC2)s1,,4.66%
O=C(COc1ccccc1)N1CCN(S(=O)(=O)c2ccc(Br)cc2)CC1,11.2 µM (active),
Fc1ccc(CSc2nncn2NCc2ccc3c(c2)OCO3)cc1,,-19.1%
Cc1ccc(NC(=O)COc2ccccc2C#N)cc1S(=O)(=O)N1CCCCCC1,14.1 µM (active),
CCN1C(=O)[C@@H]2[C@@H](c3ccc(SC4CCCCC4)c(OC)c3)N3CCC[C@@]3(C(=O)OC)[C@@H]2C1=O,5.01 µM (active),
O=C(CCC1CCCCC1)NCCN1C2=NC[C@H](Cc3ccccc3)N2C[C@H]1Cc1ccc(O)cc1,11.2 µM (active),

Compound,Potency,"activity change, negative = inhibition"
Cc1nc2scc(C)n2c(=O)c1S(=O)(=O)NCc1ccccc1Cl,,-15.8%
CCCNC(=O)c1ccc(S(=O)(=O)c2ccc(OC)cc2)c([N+](=O)[O-])c1,7.94 µM (active),
CC(=O)N1c2ccc(S(=O)(=O)NCCC(=O)NC3CCCC(C)C3C)cc2CC1C (configuration not stated),15.8 µM (active),
Cc1ccc(Cn2c(C)nc3c(c2=O)c2nc4ccccc4nc2n3Cc2ccco2)cc1,7.08 µM (active),
COc1ccccc1NC(=O)c1ccc(S(=O)(=O)NCc2ccco2)cc1,,-9.3%
Clc1cccc(Cl)c1C[n+]1ccc2ccccc2c1,2.82 µM (active),
O=C(Nc1ccncc1)c1ccc(Cl)c(S(=O)(=O)N2CCCC2)c1,11.2 µM (active),
COc1ccc(-c2cc(C)no2)cc1S(=O)(=O)Nc1cccc(CN2CCCC2)c1,14.1 µM (active),
Cn1cc([N+](=O)[O-])c(C(=O)Nc2nccs2)n1,,0.495%
COC(=O)C1=CN(Cc2ccc(F)cc2)C=C(C(=O)OC)C1c1ccc(O)c(OC)c1,11.2 µM (active),
OC(c1cc(-c2ccc(Cl)cc2)nc2ccccc12)C1CCCCN1 (configuration not stated),0.282 µM (active),
Cc1cc(C)c(/C=C(\C#N)C(N)=S)c(C)c1,,-25.2%
CSCCC(NC(=O)c1ccccc1Cl)C(=O)N1CCN(C(c2ccccc2)c2ccccc2)CC1 (configuration not stated),3.98 µM (active),
O=C(CN(c1ccc2c(c1)OCCO2)S(=O)(=O)c1ccccc1)NCc1ccc(Cl)cc1,7.94 µM (active),
Cc1ccc(Cc2cnc(N3C(=N)SC(C)C3=O)s2)cc1 (configuration not stated),,-30%
C[C@H]1[C@@H](OC(=O)CCC(=O)O)OC2OC3(C)CC[C@H]4[C@H](C)CC[C@@H]1[C@@]24OO3 (some centres not stated),0.0398 µM (active),
CC(C)(C)OC(=O)CNC(=O)c1[nH]cnc1C(=O)NC1CCN(C(=O)OC(C)(C)C)CC1,14.1 µM (active),
Cc1ccc(C(=O)NCC(=O)NCCCc2ccccc2)s1,,-8.96%
